Assay results reported in PubChem BioAssay AID1159580 (chemical genetic matrix, 2015).
Out of some 5,500 compounds screened, about 2,000 (36%) were called active. Another 18% or so got no clear call; they are omitted. No stated cut-off is given here; in the data, active means normalized growth mostly below about 0.91 (no sharp cut-off); inconclusive means no clear call, values can overlap the other calls; inactive means mostly above about 0.92. Some of the results follow.

Experiment: chemical genetic growth profiling, strain panel (AID 1159580);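 further: tested at 20 µM; growth read once vehicle control cultures reached saturation at 30 °C; 1 = growth at the plate median or of vehicle wells; lower values mean less growth of the strain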
Details: S. cerevisiae deletion strains, growth OD

Measured: normalized growth

COc1cc(OC)c2c(=O)c(-c3ccccc3)c(C)oc2c1OC
inactive: locus YAL013W, strain DEP1, hits give low values 1.01 | locus YAL021C, strain ccr4, hits give low values 0.984 | locus YAL026C, strain drs2, hits give low values 0.986 | locus YAL030W, strain snc1, hits give low values 0.976 | locus YBL061C, strain skt5, hits give low values 0.975 | locus YBR009C, strain hhf1, hits give low values 0.953 | locus YBR021W, strain FUR4, hits give low values 1 | locus YBR023C, strain chs3, hits give low values 0.987 | locus YBR171W, strain sec66, hits give low values 0.984 | locus YBR229C, strain ROT2, hits give low values 1 | locus YBR231C, strain swc5, hits give low values 0.993 | locus YBR279W, strain paf1, hits give low values 0.986 | locus YCL011C, strain gbp2, hits give low values 0.973 | locus YCL016C, strain dcc1, hits give low values 0.987 | locus YCL029C, strain bik1, hits give low values 1 | locus YCL061C, strain MRC1, hits give low values 0.988 | locus YCL069W, strain vba3, hits give low values 0.974 | locus YCR088W, strain abp1, hits give low values 0.988 | locus YDL005C, strain med2, hits give low values 0.973 | locus YDL035C, strain GPR1, hits give low values 1.02 | locus YDL040C, strain nat1, hits give low values 0.985 | locus YDL074C, strain BRE1, hits give low values 1.02 | locus YDL101C, strain DUN1, hits give low values 1.01 | locus YDL134C, strain PPH21, hits give low values 1 | locus YDL185W, strain tfp1, hits give low values 1 | locus YDL192W, strain arf1, hits give low values 0.995 | locus YDR001C, strain nth1, hits give low values 0.987 | locus YDR069C, strain doa4, hits give low values 0.966 | locus YDR101C, strain arx1, hits give low values 0.984 | locus YDR137W, strain rgp1, hits give low values 0.955 | locus YDR150W, strain NUM1, hits give low values 1.02 | locus YDR159W, strain sac3, hits give low values 0.973 | locus YDR162C, strain NBP2, hits give low values 1.02 | locus YDR195W, strain ref2 0.921 | locus YDR297W, strain sur2, hits give low values 0.988 | locus YDR318W, strain mcm21, hits give low values 0.995 | locus YDR334W, strain swr1, hits give low values 0.981 | locus YDR335W, strain msn5, hits give low values 0.997 | locus YDR388W, hits give low values 0.988 | locus YDR392W, strain spt3, hits give low values 0.925 | locus YDR502C, strain sam2, hits give low values 0.997 | locus YEL003W, strain gim4, hits give low values 0.987 | locus YEL037C, strain rad23, hits give low values 0.981 | locus YEL061C, strain CIN8 (second series), hits give low values 0.967 | locus YEL061C, strain CIN8, hits give low values 1.01 | locus YER015W, strain faa2, hits give low values 0.981 | locus YER016W, strain bim1, hits give low values 0.986 | locus YER110C, hits give low values 0.994 | locus YER111C, strain swi4, hits give low values 0.971 | locus YER155C, strain BEM2 (second series), hits give low values 0.978 | locus YER155C, strain BEM2, hits give low values 1.01 | locus YER167W, strain BCK2, hits give low values 1 | locus YFR010W, strain ubp6, hits give low values 0.98 | locus YGL078C, strain dbp3, hits give low values 0.998 | locus YGL086W, strain mad1, hits give low values 1 | locus YGL167C, strain pmr1, hits give low values 0.97 | locus YGL173C, strain kem1, hits give low values 0.99 | locus YGL227W, strain vid30, hits give low values 0.961 | locus YGL240W, strain doc1, hits give low values 0.977 | locus YGL248W, strain PDE1, hits give low values 1 | locus YGL253W, strain hxk2, hits give low values 0.994 | locus YGR078C, strain PAC10, hits give low values 1.01 | locus YGR135W, strain pre9, hits give low values 0.993 | locus YGR229C, strain SMI1, hits give low values 1.03 | locus YGR252W, strain gcn5, hits give low values 0.943 | locus YHR013C, strain ard1, hits give low values 0.94 | locus YHR027C, strain rpn1, hits give low values 0.987 | locus YHR030C, strain SLT2, hits give low values 1.01 | locus YHR079C, strain IRE1 (second series), hits give low values 0.989 | locus YHR094C, strain hxt1, hits give low values 0.993 | locus YHR129C, strain ARP1, hits give low values 1 | locus YHR142W, strain chs7, hits give low values 1.01 | locus YHR200W, strain rpn10, hits give low values 0.997 | locus YIL066C, strain RNR3, hits give low values 1.01 | locus YIL073C, strain SPO22, hits give low values 0.999 | locus YIL125W, strain kgd1, hits give low values 0.997 | locus YIR030C, strain dcg1, hits give low values 1 | locus YJL092W, strain hpr5, hits give low values 0.987 | locus YJL095W, strain BCK1, hits give low values 1.01 | locus YJL115W, strain asf1, hits give low values 1 | locus YJL129C, strain trk1, hits give low values 0.946 | locus YJL134W, strain LCB3, hits give low values 1.01 | locus YJL154C, strain vps35, hits give low values 0.985 | locus YJL164C, strain tpk1, hits give low values 1 | locus YJL166W, strain qcr8, hits give low values 0.98 | locus YJL168C, strain set2, hits give low values 0.997 | locus YJL187C, strain SWE1 (second series), hits give low values 1.01 | locus YJL187C, strain SWE1, hits give low values 0.987
